The record followed here is the supplement of paper PMC12632987.

T1: USP38, Q8NB14
T1 chain: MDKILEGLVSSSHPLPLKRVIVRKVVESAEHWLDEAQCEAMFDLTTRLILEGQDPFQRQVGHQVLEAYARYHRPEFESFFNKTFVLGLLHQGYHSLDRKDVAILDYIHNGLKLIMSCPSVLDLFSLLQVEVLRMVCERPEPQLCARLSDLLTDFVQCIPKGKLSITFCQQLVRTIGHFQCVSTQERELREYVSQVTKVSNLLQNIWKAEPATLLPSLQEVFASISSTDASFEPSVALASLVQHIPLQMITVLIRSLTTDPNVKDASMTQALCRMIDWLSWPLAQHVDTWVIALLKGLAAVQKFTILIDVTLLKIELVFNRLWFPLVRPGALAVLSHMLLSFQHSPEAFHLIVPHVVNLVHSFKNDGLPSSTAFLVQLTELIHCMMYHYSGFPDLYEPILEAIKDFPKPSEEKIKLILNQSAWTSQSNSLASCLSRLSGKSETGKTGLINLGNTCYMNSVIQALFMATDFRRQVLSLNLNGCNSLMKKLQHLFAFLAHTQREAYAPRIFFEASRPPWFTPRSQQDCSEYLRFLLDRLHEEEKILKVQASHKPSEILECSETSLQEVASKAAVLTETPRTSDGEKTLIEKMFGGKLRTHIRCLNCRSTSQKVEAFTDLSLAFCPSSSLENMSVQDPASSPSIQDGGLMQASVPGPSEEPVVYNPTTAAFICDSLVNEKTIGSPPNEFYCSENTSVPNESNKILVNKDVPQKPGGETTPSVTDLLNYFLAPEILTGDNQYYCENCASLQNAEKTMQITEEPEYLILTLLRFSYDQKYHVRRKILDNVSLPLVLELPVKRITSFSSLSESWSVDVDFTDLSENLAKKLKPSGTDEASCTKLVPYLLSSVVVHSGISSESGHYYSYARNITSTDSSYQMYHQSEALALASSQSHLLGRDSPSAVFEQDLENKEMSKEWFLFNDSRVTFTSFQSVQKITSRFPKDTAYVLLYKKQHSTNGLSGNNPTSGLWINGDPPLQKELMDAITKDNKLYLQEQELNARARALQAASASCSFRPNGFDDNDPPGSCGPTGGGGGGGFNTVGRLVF

B1: usp_38_diff_out_13_93_74 (protein)
chain: DLEARVEALLAAQEAEADALAAELAARAAAGEITVEEILERSSALADRIAEETRRAVAELEAAGEAALARRLRERTAEILLRLTERVGAILEELAAREAA
B2: usp_38_diff_out_13_133_59 (protein)
chain: SAAEERRREAERRLAEAERRIRELLEKAKKALEEGDIDEAERYVGEAAGIILRTRSDLMALTRDDPELRRRILRRLKELEEELNELIDEVVEAEKKRFLA
B3: usp_38_diff_out_14_2_106 (protein)
chain: GEEEIKKATEETLKAIKEAIEKAKELKEKVKKDPSLAEEARKELFEAHDKVGDKVGALAKLIEEHKEYRETNKKAVKEVNEALKEYTEAVLELLEEIAEA
B4: usp_38_diff_out_13_133_54 (protein)
chain: AAAEARREEARRLLEEAEKEIEKLLKEAEKALEEGNIDKAYEYVAKAAGLLLETRDRLFDLTRDDPELRREVLKRLKELEKKLNELIDKVEAAERERFLA
B5: usp_38_diff_out_13_93_73 (protein)
chain: DPAEELRREAEELIEELRRRTDELVARLEAGEITIEEALARFSELMDEAAERLRELIARAEALGLEALAREIRRRVLEAMVEATERLGAALERAAEREAA
B6: usp_38_diff_out_13_43_65 (protein)
chain: LREEAEKALAEADKALGEAYKLSQEIRDKIRESDPETAKKLVKLRKELDDAGNALADARVALELALHSGEGVEEAIAATRAAIAALKKKIAEAKKELAAL
B7: usp_38_diff_out_14_2_100 (protein)
chain: GEEELKAATDATLKTLDAAIKEAKELKKEVEEDPSKAEEARKRLFEAWDKAADAVGALAKLMEEHKELRELNKEAVEKVNKRITELTKVALEALELAAKA
B8: usp_38_diff_out_14_2_108 (protein)
chain: AADKIKAATDATLAALEAAIAKAKELKERVKKDPSLAEEARKELFEAWDAVGDKVGALAKLLEENKAERATNKKATAEVNKALTEYTKAVLEALEEIAKA
B9: usp_38_diff_out_13_133_63 (protein)
chain: SAAEERRAAARARLDAAVAEVERLLEEARRALEEGDVERAERYVGEAAGVLVRTRSELMALTRDDPELRREILRRLKELERRLEELIDEVEAARREAFLA
B10: usp_38_diff_out_13_133_53 (protein)
chain: AAAEARRARALALLEEAEARVEKLIKEAEKALKEGKIDEARKYVAEAAGTLLRTRDELFDLTADDPELRREVLRRLKELTKRLDKVIDKVEKAERERFLA
B11: usp_38_diff_out_13_93_75 (protein)
chain: SLEDEAAALLAEIRAEAEALAAELEALAEAGKITIEEVLERTSALVDRIAERTRAMVARLRAAGLEALARRLEEEVNRILLDLTERVGRILERLAEREAA
B12: usp_38_diff_out_14_2_107 (protein)
chain: AKEEIKKKTEETLKALDEAIKAAKKLKEEVKKDPSLAEKARKELFKLWDEVGDKVGELAKLLEENKEERETNKEAVEKVNEALTKFTKAVLEALEEIEKA
B13: usp_38_diff_out_13_43_66 (protein)
chain: LEEEAEKVLKELDETLGEIYNLSLELRDKIRESDPETAKKLVEIKKRLDEVGNELADARRDLEIALISGEGLEEAIKKGKEKIEKAKKTIKEAKEELEKL
B14: usp_38_diff_out_13_93_70 (protein)
chain: SAEEKIKKLIEETKEKAKKKLEEMEEKVEAGELDVEEVLEEYSELMKYIVETHNEIEKLAKENGLEELLKEANKEFNELINETTEKVTEMLEKVAERQLA
B15: usp_38_diff_out_13_93_77 (protein)
chain: SLEEKAKALLAEIEARAKALLEELEELAERGEITIEEVLERSSALFDEIAAETRAMVAELEAAGKKALAEELKKKVNEIILDATEGIGKILERLAEREAA
B16: usp_38_diff_out_13_133_62 (protein)
chain: SAAEERRKEALKELEETEKKIEELLKKAKEALKEGKIEEAEKYVGEAAGLILKARSDLMAKTKDDPELRKEILKRLKELEKKLNELIDEVNEALKKKFLE
B17: usp_38_diff_out_13_93_76 (protein)
chain: TLEEKAEALLAEIRKRAEELLKELKKLAEEGKITIEEVLERSSKLFDEIAERTRAMVAELRAAGKEALAERVEKEVNEIILKATEGVGKILEFLAEKEAA
B18: usp_38_diff_out_13_93_69 (protein)
chain: EREERAEEIVERVERLGEELLKELEAAAADPSTTIEELLDLYSELVRRLVTATQAALAEARELGDEETVERILEISNETLLRLSELTTEALTAKAEAEAA
B19: usp_38_diff_out_14_2_104 (protein)
chain: AKATIEAATAAALKAIDDGKKRLEELTKKVKEDPSKAEEAREEILAVWDEVGDAVGALAATLRANPAERATNKAATAEVNKALTEFTKKALEALEVAEEA
B20: usp_38_diff_out_13_93_71 (protein)
chain: STEEEIERLVEEAEERARRELEEMREEVEAGKLNVEEVLERSSELFRWLVEKYNEIKKLAKEAGLEELLKEAEERFNELINKATEEVTEMLEKVAERELA
B21: usp_38_diff_out_14_2_101 (protein)
chain: AEEEIKKKKEETLKKLEEGIERLKKLKEEVKKDPSLAEKARKEAFEIHDEVADKVGELHKLILKNPELKELNKKAIKEVNEKLTEFTEALLEALEEAAAA
B22: usp_38_diff_out_13_133_56 (protein)
chain: SMAEKKREEAKKLLEETKKKVEKLLEEAEKALKEGDVEKAWEKVGEAAGTLLKARDELTDLTEDDPELRKEVLKELKKLEEKLNKLIDKVEKALREEFLK
B23: usp_38_diff_out_13_133_58 (protein)
chain: SAAEERRKKALERLEEAEKKVEELLKKAEEALKEGKIEEASKYVGEAAGIIVKTRSDLMALTKDDPELRKEILKRLKELEKKLNELIDKVVEAEKKKFLA
B24: usp_38_diff_out_14_2_102 (protein)
chain: AEAEIEKATEETLAVLEEAIKKFEELEKEVEEDPSKAEEAFERILEEWDRAADAVGALARLLEAHPEVRETRKKAVAEVNEALTRLTEKATRALEKAAEA
B25: usp_38_diff_out_13_133_55 (protein)
chain: AAAEAARAEAEALLAETEKRVEELLKKAKEALKAGDVETAEKYVGEAAGTLLEARDRLSDLTADDPELRREVLKRLKELEEKLNELIDEVEKALREEFLK
B26: usp_38_diff_out_13_133_60 (protein)
chain: SAAEERRAEARRRLEEAEERVKALLKEAKAALKAGKIDEARKKVGEAAGVIVDTRSDLMALTRDDPELRREILKRLKELEKELDKLIDEVVKAEEEAFLA
B27: usp_38_diff_out_13_133_57 (protein)
chain: SAAEERRAEARARLAETEAEVEKLLKEAKAALKAGDIDEAEKKVGEAAGLILEARSDLFALTRDDPELRREIRRRLKELEKELDKLIDEVVEARKKEFLA
B28: usp_38_diff_out_14_2_105 (protein)
chain: GEEEIKKATDKTLKKLEEATKKFKELKEKVKKDPSLAEEARKEAFKAWDEAGDAVGALAKLIEENKEHRATNKEATEKVNKALTEYTKAVLELLEEIAEA
B29: usp_38_diff_out_13_93_72 (protein)
chain: SAEEEIEKILKEVEEEAEKELEELEKEVAAGRLTVEEVLRRAGELFSYIVKKHQEIEKIAKENGLEALLKEATEKVNELINKVTERVTAMLERVAARQLA
B30: usp_38_diff_out_13_133_61 (protein)
chain: SAMEERRKEAREELEKAKKEIEELLKKAEEALKEGDIETAEKYVGEAAGLILDTRSDLMERTKDDPELRKEILKELKELEKKLNELIDKVVKAREEEFLK
B31: usp_38_diff_out_13_93_67 (protein)
chain: DKEEEAKKLLEELKKFAEEKLKELEKLAKDPSVTIEELLEKYSELVSELITKHNEVKKKLDELGDEKTKKEATKITNEALLRMSEITTEALTRKQEEAEA
B32: usp_38_diff_out_13_43_64 (protein)
chain: LREKAEKALAEADAALGRAYAVSRELRDKMREVNPEDAKKLLKARKKLDEVGNALADARAALETAMILGEGVEEAIPKVQAAVAKLKAAIEEAEKLLKEV

For the experiment, the target named is T1, USP38, Q8NB14. Put plainly: median log2 fold change of GCK-ALFA target abundance (FLAG IP / Myc IP barcode read proportion) (log2 ratio); each designed protein is fused to an ALFA-tag nanobody in HEK293 cells to bring the named protein to FLAG-tagged glucokinase (GCK); Myc marks an untargeted standard; higher = target protein stabilised (more abundant). The settings on record: target protein: 3xFLAG-MCP-GCK-ALFA reporter; HEK293 landing pad (RPLP). The method, boiled down: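 HEK293 landing-pad cells received a recombined binder library fused to the ALFA nanobody and were induced with 2 μg mL^−1 doxycycline, then transfected with a plasmid encoding a FLAG-tagged target and a Myc-tagged standard. Lysates were collected after 48 h for anti-FLAG and anti-Myc immunoprecipitation, and the circular RNA barcodes were reverse transcribed, amplified and sequenced. Target abundance for each binder is the median log2 ratio of FLAG to Myc barcode read proportions. Barcodes had to reach a proportion of at least 10^−7 in both replicates, each binder needed at least 3 barcodes per replicate, a pseudocount of 10^−6 was applied, and the two replicates were pooled.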
For B1, the “median log2 fold change” value amounted to 0.136.

As to B2, the “median log2 fold change” value amounted to 0.136.

Take B3: the “median log2 fold change” value was -0.23.

As for B4, the “median log2 fold change” value was -0.102.

As for B5, the “median log2 fold change” value was -0.395.

For the molecule B6, the “median log2 fold change” value came to 0.148.

Turning to B7, the “median log2 fold change” value was -0.611.

Consider B8, for which the “median log2 fold change” value was -0.78.

B9: the “median log2 fold change” value is 0.0626.

In the case of B10, the “median log2 fold change” value came out at 0.000412.

B11: the “median log2 fold change” value worked out at 0.213.

With B12, the “median log2 fold change” value was -0.442.

As to B13, the “median log2 fold change” value worked out at 0.341.

Turning to B14, the “median log2 fold change” value is -0.785.

With B15, the “median log2 fold change” value is -0.0527.

Turning to B16, the “median log2 fold change” value was determined as 0.147.

With B17, the “median log2 fold change” value was 0.124.

Consider B18, for which the “median log2 fold change” value was -0.38.

Consider B19, for which the “median log2 fold change” value stood at 0.0445.

As to B20, the “median log2 fold change” value is -0.429.

With B21, the “median log2 fold change” value was 0.0029.

Turning to B22, the “median log2 fold change” value is -0.0894.

Turning to B23, the “median log2 fold change” value was determined as 0.217.

Turning to B24, the “median log2 fold change” value was -0.0129.

Regarding B25, the “median log2 fold change” value came out at 0.299.

In the case of B26, the “median log2 fold change” value is -0.0799.

As for B27, the “median log2 fold change” value is 0.0932.

In the case of B28, the “median log2 fold change” value was -0.792.

For the molecule B29, the “median log2 fold change” value is -0.469.

On to B30, for which the “median log2 fold change” value was found to be 0.145.

With B31, the “median log2 fold change” value is 0.158.

Turning to B32, the “median log2 fold change” value is -0.253.
